Measurements: the supplement of paper PMC13380429

Test system: Vero E6 infected with SARS-CoV-2
Test: inhibition of SARS-CoV-2 cytopathic effect; higher = more antiviral protection, active = above 15
Settings: 48 h

Measured: inhibition of SARS-CoV-2 cytopathic effect

CC1(C)CCC[C@]2(C)[C@H]3CC(=O)O[C@]3(C)CC[C@@H]12 [Sclareolide (Norambreinolide)]
inactive: 1 nM -2.36% | 8.33 nM 3.53% | 100 nM 6.06% | 833.33 nM 2.01% | 10000 nM 1.5%

CNC1CC(N)C(O)C(OC2OC(CO)C(O)C3OC4(OC(C(N)CO)C(O)C(O)C4O)OC23)C1O (stereo not given) [Hygromycin B]
inactive: 1 nM -0.42% | 8.33 nM -1.63% | 100 nM -0.49% | 833.33 nM -1.13% | 10000 nM 1.46%

c1cncc(CN2CCC(n3ncc4c(N5CCOCC5)nc(-c5ccc6[nH]ccc6c5)nc43)CC2)c1
active: 10000 nM 17.7%
inactive: 1 nM 1.62% | 8.33 nM 0.29% | 100 nM 2.14% | 833.33 nM 12.2%

O=C(O)[C@@H](S)[C@@H](S)C(=O)O [dimercaptosuccinic-acid]
inactive: 1 nM 0.73% | 8.33 nM -1.78% | 100 nM -1.78% | 833.33 nM -1.02% | 10000 nM -2.75%

CON(C)C(=O)[C@H](O)[C@H](Cc1ccccc1)NC(=O)c1cc2cc(Cl)ccc2[nH]1
inactive: 1 nM -0.47% | 8.33 nM 0.53% | 100 nM 1.7% | 833.33 nM 1.24% | 10000 nM 4.39%

CN(C)CCCCC(=O)Nc1ccc(NC(=S)NC(=O)c2ccc(C(C)(C)C)cc2)cc1 [tenovin-6]
inactive: 1 nM -2.53% | 8.33 nM 0.01% | 100 nM -0.72% | 833.33 nM 4.3%
active: 10000 nM 18%

CC(=O)c1cc2c(o1)C(=O)c1ccccc1C2=O [napabucasin]
inactive: 1 nM 0.24% | 8.33 nM 1.91% | 100 nM 1.42% | 833.33 nM 7.16% | 10000 nM -36.6%
